Compound activity (PubChem)
Rows were chosen to be rich in hits. Some 2.1% of all compounds tested hit in one or more screens of this group.
uPA surface inh – cell surface uPA generation inhibition; cell surface uPA generation assay, qHTS; Potency, µM (highest dose often 38.3 µM), inactives show at the highest dose activity change, negative = inhibition, hits mostly inhibitors; 0.31% of 330,000 active; AID 540303; active = well fitted inhibition curve with a large enough effect; inconclusive = small, poorly fitted or top-dose-only effect; inactive = no such curve, though single readings can be large or run the other way; tested in mouse RAW 264.7 cells; note: potency is the fitted concentration of half-maximal effect; % is set by controls: 0 for no effect and ±100 for the full control effect; nearly all actives have a fitted effect of over 55% in size
ClpP mod – qHTS Assay for Activators of ClpP; ATP-dependent Clp protease proteolytic subunit (Bacillus subtilis (strain 168)), P80244; purified B. subtilis ClpP, FRET peptide cleavage, 20 min; Potency, µM (highest dose often 57.5 µM), without a hit: at the highest dose activity change, negative = active; 1.9% of 340,000 active; AID 651965, 2013; active = well fitted falling curve with a large enough effect; inconclusive = small, poorly fitted or top-dose-only effect; inactive = no such curve, though single readings can be large or run the other way; note: potency is the fitted concentration of half-maximal effect; the source files actives as falling curves though it sought activators and does not explain the sign; nearly all actives have a fitted effect of over 65% in size
Target sequence (P80244 whole entry, looked up): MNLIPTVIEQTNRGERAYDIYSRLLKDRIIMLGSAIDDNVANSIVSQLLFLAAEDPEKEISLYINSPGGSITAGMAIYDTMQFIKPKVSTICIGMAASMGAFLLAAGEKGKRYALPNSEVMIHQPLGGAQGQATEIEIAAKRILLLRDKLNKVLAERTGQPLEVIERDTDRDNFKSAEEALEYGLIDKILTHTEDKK
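ClpP 10 microg/mL final, pH 8 Tris/KCl buffer with BSA, glycerol, Tween-20; compound pinned in; FRET-FV substrate; RT 20 min; Ex320/Em430; ΔFRET vs ADEP 5.8 microM, DMSO, no enzyme.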
Giardia killer – kills Giardia lamblia; Giardia lamblia trophozoite viability; AID 540267; 0.15% of 340,000 active; activity change, % at 7.66 µM, hits read low; in the data active = activity change below about -80%; inconclusive = between about -30% and that limit;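 note: parasites exposed to compound for two days anaerobically before the ATP read; % is set by controls: 0 for no effect and ±100 for the full control effect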
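ATP-content bioluminescence gauges trophozoite survival. Cells (100/well) receive compound and incubate anaerobically for 48 hrs at 37 deg C; detection reagent follows for 15-30 min at room temperature.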
p53 reactivator – re-activators of mutant p53. H1299 p53-A138V BP100-luciferase reporter, luminescence, 24 h. AID 504706. Potency, µM (highest dose often 92.2 µM), for inactives: at the top dose activity change, positive = activation, usual class: activators. 0.063% of 320,000 active; note: potency is the fitted concentration of half-maximal effect; % of control where 0% means no effect; nearly all actives have a fitted effect of over 45% in size
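p53-null H1299 cells stably carrying temperature-sensitive p53-A138V and a BP100-luciferase reporter were pinned with compounds (4-point, 1:5 series) and held 24 hrs at 37 deg C. Luminescence was read 10 min after detection reagent.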
Mito fusion yeast – blocks mitochondrial division or promotes mitochondrial fusion; S. cerevisiae fusion-defective mutant growth rescue, CellTiterGlo 48 h; Potency, µM (doses to about 46.1 µM), for the others: at the highest dose growth rescue (activation), actives largely listed as activators; 0.23% of 320,000 active; note: potency is the fitted concentration of half-maximal effect; % of control where 0% means no effect; nearly all actives have a fitted effect of over 45% in size
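Read-out: ATP-based luminescence (CellTiterGlo, 10 min ambient) reporting growth of fusion-defective ts yeast after 48 hours at 37C on glycerol/ethanol YPEG medium in the presence of compound.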
B2AR arrestin – agonists driving beta-arrestin recruitment to human beta2-adrenergic receptor. P07550. beta-arrestin recruitment to beta2AR, cell-based reporter. Potency, µM (top dose mostly 46.1 µM), for the others: at the highest dose activation, actives largely listed as activators. 0.02% of 330,000 active. AID 492947;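 note: potency is the fitted concentration of half-maximal effect; 0% = DMSO controls and full agonism = EC100 isoproterenol or metaproterenol; nearly all actives have a fitted effect of over 65% in size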
Target sequence (P07550 whole entry, looked up): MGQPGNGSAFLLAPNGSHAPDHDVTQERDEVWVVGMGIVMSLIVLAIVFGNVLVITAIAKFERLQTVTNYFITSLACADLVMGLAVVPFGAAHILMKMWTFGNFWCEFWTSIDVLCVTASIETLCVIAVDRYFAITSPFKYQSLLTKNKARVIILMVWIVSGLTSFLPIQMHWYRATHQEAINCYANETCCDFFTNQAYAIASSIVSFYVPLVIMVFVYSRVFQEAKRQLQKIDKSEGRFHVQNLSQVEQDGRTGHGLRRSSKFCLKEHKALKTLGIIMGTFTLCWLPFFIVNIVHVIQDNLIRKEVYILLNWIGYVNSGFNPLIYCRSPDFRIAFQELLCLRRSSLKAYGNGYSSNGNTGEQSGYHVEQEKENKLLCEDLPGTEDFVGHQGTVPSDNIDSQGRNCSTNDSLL
* = called active by the depositor; ? = inconclusive; . = no result shown; ! = a repeat was not active. Unless noted, calls come from the whole dose curve; as a rule, active = well fitted curve in the direction sought with a large enough effect; inconclusive = small, poorly fitted or top-dose-only effect, or another doubt; inactive = no such curve, though single readings can be large; an effect the other way counts as inactive or inconclusive.

SMILES	uPA surface inh	ClpP mod	Giardia killer	p53 reactivator	Mito fusion yeast	B2AR arrestin
C/C=C(/C)C(=O)Nc1cccc(C2=NOC3(C2)C[C@H](C(N)=O)N(C(=O)c2ccc(Cl)cc2)C3)c1 (some centres not stated)	5%	2%	-8	-1%	14µM*	-1%
Cc1ccc(C2C3=C(CC(C)(C)CC3=O)Nc3onc(C)c32)cc1 (configuration not stated)	-9%	32µM*	4	-3%	20%	0%
CCOC(=O)NN=C1c2ccccc2-c2ccccc21	1%	0%	23	.	-4%	0%
CCOC(=O)[C@]12CCC=C1N(Cc1cccc3ccccc13)C(=O)[C@H](CC(=O)N1CCCC1)C2	.	-2%	.	.	.	.
COc1ccc2[nH]c(=O)c(CN(Cc3cccnc3)C(=O)Nc3ccccc3)cc2c1	0%	32µM*	-12	-7%	13%	0%
COc1cc2c(=O)n(Cc3ccccc3)c(=O)n(CC(=O)NCc3ccco3)c2cc1OC	-5%	16µM*	0	-3%	-1%	0%
Fc1ccc(Nc2c(-c3ccco3)nc3ccccn23)cc1	2%	28µM*!	10	.	-1%	0%
COc1ccc(-c2ccc(C(=O)Nc3cccc(N(C)C)c3)c3occc23)c(C)c1	.	28µM*	.	.	.	.
COc1ccc(CNC(=O)Nc2cccc3ccccc23)cc1	1%	32µM*	-16	3%	-1%	1%
N#Cc1nc(-c2ccc(OCc3ccccc3)cc2)oc1NCc1cccnc1	-9%	?	-16	2%	3%	0%
O=C1CCCCCC1C1(O)C(=O)Nc2ccccc21 (configuration not stated)	2%	11µM*	-15	-4%	-2%	0%
O=C(NCCn1cc(SCc2ccccc2)c2ccccc21)c1c(F)cccc1F	?	-1%	17	8%	14%	-1%
CN1CCC(N(C)CC(=O)Nc2cccc(Oc3ccccc3)c2)CC1	.	2%	1	1%	-4%	0%
OC(COCc1ccccc1)CN1CCc2ccccc2C1 (configuration not stated)	4%	1%	27	4%	-3%	0%
CN(C)c1ccc(/C=C/c2ccc3cc(N)ccc3n2)cc1	.	-7%	.	.	.	.
Fc1ccc(-n2c(-c3ccco3)nc3nc4ccccc4nc32)cc1	-5%	?	6	-2%	5%	-1%
CCC(C)Sc1nc2c(c(=O)[nH]c(=O)n2C)n1CCc1ccccc1 (configuration not stated)	-4%	1%	6	-21%	22%	0%
Cc1nc(Nc2c(Cl)cccc2Cl)sc1C(=O)Nc1ccccc1	3%	.	14	-15%	18µM*	0%
O=c1[nH]c(NCCO)nc2c1C1(CCCC1)Cc1ccccc1-2	2%	32%	-5	-2%	-8%	0%
O=C(CCc1nc2cccnc2n1Cc1cccs1)Nc1cccc(Cl)c1	.	-4%	.	.	.	.
CCc1nc2ccc(C(=O)NCc3ccc(OC)cc3)cn2c1N(CC)CCOC	.	-4%	.	.	.	.
CNC(=O)c1c(NC(=O)c2ccc(S(=O)(=O)N3CCCCC3)cc2)sc2c1CCN(C(C)C)C2	-17%	-2%	0	19%	-3%	0%
Cc1c(C(=O)N(C)C)sc2c1c(=O)n(-c1ccc(Cl)c(Cl)c1)c(=O)n2Cc1ccc(F)cc1	.	-1%	.	.	.	.
Clc1ccc2nc(-c3ccccc3)cn2c1	-15%	1%	?	11%	-12%	0%
O=C(COC(=O)c1ccccc1NCCO)NCC1CCCCC1	-7%	4%	?	10%	-1%	0%
SMILES	uPA surface inh	ClpP mod	Giardia killer	p53 reactivator	Mito fusion yeast	B2AR arrestin
Cc1ccc(Cl)cc1N1CCN(C(=O)CSc2cc(=O)n(C)c3ccccc23)CC1	.	-27%	.	.	.	.
C=C1CSc2nc(=O)c3c(C)c(C)sc3n21	3%	16µM*	-3	-7%	0%	0%
N#Cc1c(N2CCN(C(=O)c3ccccc3)CC2)nc(-c2ccccc2)c2c1CCCC2	0%	28µM*	9	6%	4%	-2%
COc1ccc(-n2cc(-c3ccccc3)c3c(N4CCOCC4)ncnc32)cc1	0%	.	7	-5%	3%	0%
CC(C)[C@H](/C=C/C[Si](C)(C)C)[C@H](C)C(O)/C=C/CCCOC(=O)C(C)(C)C (some centres not stated)	.	.	-2	.	.	.
COC(=O)c1cc2c(ccn2-c2ccc(F)cc2)n1Cc1ccc(OC)cc1	0%	22µM*	-2	15%	10%	0%
CC1(C)CC(=O)C2=C(C1)Nc1cc3c(cc1C2c1ccc(F)cc1)OCO3 (configuration not stated)	-3%	32µM*	0	20%	0%	0%
Cc1ccc(Nc2n[nH]c(C)c2[N+](=O)[O-])c(C)c1	-3%	2%	4	24%	10µM*	-1%
COc1ccc(OC)c(/C=C(/C#N)c2nc(-c3ccc(-c4ccccc4)cc3)cs2)c1	.	-1%	.	.	.	.
CCc1cccc(NC(=O)CN(c2ccc(C)cc2)S(=O)(=O)c2cccs2)c1	.	-1%	.	.	.	.
O=C(COC(=O)Cn1cnc2ccccc21)Nc1cc(S(=O)(=O)N2CCOCC2)ccc1Cl	1%	.	-7	-1%	1%	0%
COC(=O)c1ccc2c(=O)n(CCCCCC(=O)NCc3ccc(OC)cc3)c(=O)[nH]c2c1	.	-15%	.	.	.	.
CN(c1ccccc1)S(=O)(=O)c1ccc(NC(=O)c2ccc(-c3ccccc3)cc2)cc1	-9%	25µM*	-4	4%	-1%	0%
CC(C)n1nc(C(=O)Oc2ccc(Cl)cc2)c2ccccc2c1=O	-3%	18µM*	3	18%	1%	-1%
COCCCNC(=O)c1ccccc1NS(C)(=O)=O	-2%	28µM*	7	-1%	-2%	0%
Cn1cc(-c2ccc(C(=O)Nc3cccc(Oc4ccccc4)c3)c3occc23)cn1	.	22µM*	.	.	.	.
CC(=O)Nc1ccc(-c2nc3cc(Cl)ccc3o2)cc1	-9%	.	-21	.	6%	0%
CC1CC2(NC(=O)NC2=O)C(C)CN1C (configuration not stated)	-4%	25µM*	-21	-6%	-3%	0%
CC1=C(C#N)C(c2ccc(O)cc2)C2=C(CCCC2=O)N1 (configuration not stated)	4%	.	-4	2%	4%	0%
Cc1ccc(Nc2c(-c3ccc(C)s3)nc3cccc(C)n23)cc1	.	4%	-11	.	.	.
O=C(Nc1ccc2[nH]ccc2c1)c1cccs1	7.1µM*	0%	?	?	1%	-1%
CCN(C(=O)COc1ccc(C)nc1[N+](=O)[O-])C1CCS(=O)(=O)C1 (configuration not stated)	1%	10µM*	-9	8%	-1%	0%
CCc1ccc(NC(=O)C(=O)NCC(c2ccc3c(c2)OCO3)N2CCOCC2)cc1 (configuration not stated)	.	-1%	.	.	.	.
Cc1cccc(CNC(=O)c2cccc(NC(=O)N3CCSc4ncccc43)c2)c1	.	-18%	.	.	.	.
